The target in experiment [1] is T1, Muscle, skeletal receptor tyrosine-protein kinase (Homo sapiens) (UniProt O15146).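 Note: reported value is the mean percent inhibition of MuSK kinase.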
T1 sequence (whole entry): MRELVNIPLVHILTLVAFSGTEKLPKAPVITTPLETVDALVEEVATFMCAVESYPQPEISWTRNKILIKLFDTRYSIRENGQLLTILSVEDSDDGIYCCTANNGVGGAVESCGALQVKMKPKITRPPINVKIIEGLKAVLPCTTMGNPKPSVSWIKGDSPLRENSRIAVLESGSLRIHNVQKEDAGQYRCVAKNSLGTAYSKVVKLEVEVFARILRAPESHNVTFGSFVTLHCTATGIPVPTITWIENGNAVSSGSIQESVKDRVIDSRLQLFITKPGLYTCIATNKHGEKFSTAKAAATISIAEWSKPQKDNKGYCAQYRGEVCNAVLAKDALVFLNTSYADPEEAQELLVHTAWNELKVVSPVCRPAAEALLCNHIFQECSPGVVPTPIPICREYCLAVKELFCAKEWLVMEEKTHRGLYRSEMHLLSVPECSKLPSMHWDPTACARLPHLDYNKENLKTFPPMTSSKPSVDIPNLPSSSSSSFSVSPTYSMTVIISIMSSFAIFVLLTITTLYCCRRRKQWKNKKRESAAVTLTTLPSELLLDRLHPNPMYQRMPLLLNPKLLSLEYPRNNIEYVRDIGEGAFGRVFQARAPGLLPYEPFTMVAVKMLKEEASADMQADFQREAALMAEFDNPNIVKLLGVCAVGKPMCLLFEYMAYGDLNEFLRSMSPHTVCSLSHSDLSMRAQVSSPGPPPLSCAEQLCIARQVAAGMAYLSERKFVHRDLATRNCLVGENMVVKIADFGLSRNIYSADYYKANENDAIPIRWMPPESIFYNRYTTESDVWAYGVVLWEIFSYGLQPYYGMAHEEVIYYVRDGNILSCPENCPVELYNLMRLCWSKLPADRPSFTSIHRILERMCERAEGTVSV
As to conditions: at 1 µM.

The target of experiment [2] is Platelet-derived growth factor receptor alpha (Homo sapiens) (UniProt P16234). As to conditions: at 0.1 µM.
Experiment [3] has the same target. The note with it: at 1 µM.
Experiment [4] has as its system Platelet-derived growth factor receptor alpha (Homo sapiens), P16234 [D842V]. As to conditions: at 0.1 µM.
Experiment [5] shares this test system. As to conditions: at 1 µM.
Experiment [6] relates to Platelet-derived growth factor receptor alpha (Homo sapiens), P16234 [T674I]. The note with it: at 0.1 µM.
Experiment [7] shares this test system. As to conditions: at 1 µM.
Experiment [8] concerns Platelet-derived growth factor receptor alpha (Homo sapiens), P16234 [V561D]. As to conditions: at 0.1 µM.
For experiment [9] the test system is unchanged. As to conditions: at 1 µM.
Experiment [10] concerns the target Platelet-derived growth factor receptor beta (Homo sapiens) (UniProt P09619). The note with it: at 0.1 µM.
Experiment [11] has the same target. As to conditions: at 1 µM.
The target of experiment [12] is Tyrosine-protein kinase FRK (Homo sapiens) (UniProt P42685). The note with it: at 0.1 µM.
Experiment [13] has the same target. As to conditions: at 1 µM.
The target in experiment [14] is Protein-tyrosine kinase 2-beta (Homo sapiens) (UniProt Q14289). As to conditions: at 0.1 µM.
Experiment [15] shares this target. As to conditions: at 1 µM.
Experiment [16] concerns the target Proto-oncogene tyrosine-protein kinase receptor Ret (Homo sapiens) (UniProt P07949). As to conditions: at 0.1 µM.
Experiment [17] has the same target. As to conditions: at 1 µM.
Experiment [18] has as its system Proto-oncogene tyrosine-protein kinase receptor Ret (Homo sapiens), P07949 [V804L]. As to conditions: at 0.1 µM.
Experiment [19] shares this test system. The note with it: at 1 µM.
In experiment [20] the test system is Proto-oncogene tyrosine-protein kinase receptor Ret (Homo sapiens), P07949 [Y791F]. The note with it: at 0.1 µM.

The structures appear in SMILES notation.

Seven compounds from ChEMBL document CHEMBL1961873, “Compounds: GSK PKIS; Assays: Nanosyn kinase panel” (2012) can be followed below.

One may read the inhibition as the relative decrease from the control value, in per cent.

Proto-oncogene tyrosine-protein kinase receptor Ret (Homo sapiens), P07949 [V804L], sequence (P07949 whole entry V804L): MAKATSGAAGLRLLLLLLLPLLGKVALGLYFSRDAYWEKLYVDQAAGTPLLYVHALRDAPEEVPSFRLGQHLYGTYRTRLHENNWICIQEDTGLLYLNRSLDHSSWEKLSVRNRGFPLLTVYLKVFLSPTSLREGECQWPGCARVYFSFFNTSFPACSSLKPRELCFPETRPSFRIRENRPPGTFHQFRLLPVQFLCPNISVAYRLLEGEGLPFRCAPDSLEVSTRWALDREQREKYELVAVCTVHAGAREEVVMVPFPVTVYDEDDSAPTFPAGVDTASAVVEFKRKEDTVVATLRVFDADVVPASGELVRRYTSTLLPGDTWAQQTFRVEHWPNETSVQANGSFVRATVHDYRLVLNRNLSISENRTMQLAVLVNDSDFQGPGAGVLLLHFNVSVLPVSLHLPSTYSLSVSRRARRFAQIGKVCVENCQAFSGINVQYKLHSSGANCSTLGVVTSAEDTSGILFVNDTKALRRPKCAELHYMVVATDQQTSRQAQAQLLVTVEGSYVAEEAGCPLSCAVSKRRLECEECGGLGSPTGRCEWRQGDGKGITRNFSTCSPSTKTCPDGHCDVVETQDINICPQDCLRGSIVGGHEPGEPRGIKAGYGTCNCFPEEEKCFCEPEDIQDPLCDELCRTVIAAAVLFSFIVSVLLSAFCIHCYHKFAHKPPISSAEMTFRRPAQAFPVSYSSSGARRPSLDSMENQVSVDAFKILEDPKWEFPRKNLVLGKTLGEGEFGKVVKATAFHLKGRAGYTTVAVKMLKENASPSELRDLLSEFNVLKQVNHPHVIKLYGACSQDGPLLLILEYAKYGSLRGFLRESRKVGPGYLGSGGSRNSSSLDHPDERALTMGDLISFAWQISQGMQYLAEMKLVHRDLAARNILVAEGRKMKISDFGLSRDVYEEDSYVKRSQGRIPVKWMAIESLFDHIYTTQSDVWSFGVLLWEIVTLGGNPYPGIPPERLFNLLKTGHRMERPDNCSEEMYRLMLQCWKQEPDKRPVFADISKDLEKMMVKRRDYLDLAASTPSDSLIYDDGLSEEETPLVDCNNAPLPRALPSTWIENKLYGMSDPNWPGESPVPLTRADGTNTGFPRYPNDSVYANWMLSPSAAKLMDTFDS
Platelet-derived growth factor receptor beta (Homo sapiens), sequence (P09619 whole entry): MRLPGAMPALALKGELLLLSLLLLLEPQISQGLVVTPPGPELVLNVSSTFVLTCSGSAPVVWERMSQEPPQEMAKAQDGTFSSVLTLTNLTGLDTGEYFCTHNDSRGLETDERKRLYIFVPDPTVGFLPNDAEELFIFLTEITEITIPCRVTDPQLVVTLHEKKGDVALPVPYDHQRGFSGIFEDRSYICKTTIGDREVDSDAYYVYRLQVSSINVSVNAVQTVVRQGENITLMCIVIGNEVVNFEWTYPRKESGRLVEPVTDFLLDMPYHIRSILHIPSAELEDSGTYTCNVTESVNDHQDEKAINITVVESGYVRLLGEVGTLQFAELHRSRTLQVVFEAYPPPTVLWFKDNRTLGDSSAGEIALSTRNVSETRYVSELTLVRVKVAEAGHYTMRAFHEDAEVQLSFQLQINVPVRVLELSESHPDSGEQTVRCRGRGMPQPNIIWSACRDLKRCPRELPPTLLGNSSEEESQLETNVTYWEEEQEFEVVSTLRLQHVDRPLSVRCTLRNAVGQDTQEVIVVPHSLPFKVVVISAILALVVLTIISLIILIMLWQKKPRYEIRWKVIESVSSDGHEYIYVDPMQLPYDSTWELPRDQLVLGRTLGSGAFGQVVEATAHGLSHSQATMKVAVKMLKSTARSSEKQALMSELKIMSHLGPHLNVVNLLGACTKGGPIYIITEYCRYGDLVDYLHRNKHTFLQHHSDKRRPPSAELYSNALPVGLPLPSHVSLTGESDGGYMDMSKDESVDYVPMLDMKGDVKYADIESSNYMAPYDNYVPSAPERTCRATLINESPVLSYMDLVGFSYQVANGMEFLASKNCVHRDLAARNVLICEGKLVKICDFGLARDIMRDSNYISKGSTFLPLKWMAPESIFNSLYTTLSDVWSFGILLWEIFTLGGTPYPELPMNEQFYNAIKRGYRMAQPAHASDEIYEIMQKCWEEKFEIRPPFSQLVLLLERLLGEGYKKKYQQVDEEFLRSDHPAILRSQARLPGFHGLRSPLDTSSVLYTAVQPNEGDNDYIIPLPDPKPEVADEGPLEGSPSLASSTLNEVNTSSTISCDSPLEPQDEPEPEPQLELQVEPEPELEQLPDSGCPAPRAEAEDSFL
Proto-oncogene tyrosine-protein kinase receptor Ret (Homo sapiens), P07949 [Y791F], sequence (P07949 whole entry Y791F): as the sequence (P07949 whole entry V804L) above, with Y791F, L804V counted along it
Platelet-derived growth factor receptor alpha (Homo sapiens), sequence (P16234 whole entry): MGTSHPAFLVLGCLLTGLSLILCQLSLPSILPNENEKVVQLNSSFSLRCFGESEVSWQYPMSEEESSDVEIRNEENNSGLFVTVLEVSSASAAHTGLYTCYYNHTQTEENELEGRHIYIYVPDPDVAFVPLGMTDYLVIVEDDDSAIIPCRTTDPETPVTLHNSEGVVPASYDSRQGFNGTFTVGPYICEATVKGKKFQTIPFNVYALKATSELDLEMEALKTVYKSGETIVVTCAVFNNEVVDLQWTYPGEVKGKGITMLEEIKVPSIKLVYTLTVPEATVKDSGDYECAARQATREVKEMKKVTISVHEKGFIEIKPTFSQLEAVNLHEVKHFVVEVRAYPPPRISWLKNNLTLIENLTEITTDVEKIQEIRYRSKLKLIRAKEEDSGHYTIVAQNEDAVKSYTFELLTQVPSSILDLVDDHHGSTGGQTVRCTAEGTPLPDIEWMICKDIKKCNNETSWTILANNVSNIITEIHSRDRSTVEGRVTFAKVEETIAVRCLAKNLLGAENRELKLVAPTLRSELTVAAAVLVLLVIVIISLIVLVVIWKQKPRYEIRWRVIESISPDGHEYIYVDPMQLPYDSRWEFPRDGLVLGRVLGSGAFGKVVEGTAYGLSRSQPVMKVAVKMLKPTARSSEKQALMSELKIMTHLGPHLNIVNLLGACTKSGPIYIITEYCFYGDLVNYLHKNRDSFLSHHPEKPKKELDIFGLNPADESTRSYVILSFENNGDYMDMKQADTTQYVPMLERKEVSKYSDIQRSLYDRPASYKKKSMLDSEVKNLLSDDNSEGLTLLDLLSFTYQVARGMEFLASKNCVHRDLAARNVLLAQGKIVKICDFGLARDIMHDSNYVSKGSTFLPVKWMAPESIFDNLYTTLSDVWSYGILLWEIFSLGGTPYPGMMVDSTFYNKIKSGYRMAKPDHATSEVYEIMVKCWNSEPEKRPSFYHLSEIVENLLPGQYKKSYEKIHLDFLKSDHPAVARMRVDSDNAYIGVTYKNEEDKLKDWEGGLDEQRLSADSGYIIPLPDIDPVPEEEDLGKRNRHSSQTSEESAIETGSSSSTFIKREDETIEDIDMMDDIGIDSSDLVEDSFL
Tyrosine-protein kinase FRK (Homo sapiens), sequence (P42685 whole entry): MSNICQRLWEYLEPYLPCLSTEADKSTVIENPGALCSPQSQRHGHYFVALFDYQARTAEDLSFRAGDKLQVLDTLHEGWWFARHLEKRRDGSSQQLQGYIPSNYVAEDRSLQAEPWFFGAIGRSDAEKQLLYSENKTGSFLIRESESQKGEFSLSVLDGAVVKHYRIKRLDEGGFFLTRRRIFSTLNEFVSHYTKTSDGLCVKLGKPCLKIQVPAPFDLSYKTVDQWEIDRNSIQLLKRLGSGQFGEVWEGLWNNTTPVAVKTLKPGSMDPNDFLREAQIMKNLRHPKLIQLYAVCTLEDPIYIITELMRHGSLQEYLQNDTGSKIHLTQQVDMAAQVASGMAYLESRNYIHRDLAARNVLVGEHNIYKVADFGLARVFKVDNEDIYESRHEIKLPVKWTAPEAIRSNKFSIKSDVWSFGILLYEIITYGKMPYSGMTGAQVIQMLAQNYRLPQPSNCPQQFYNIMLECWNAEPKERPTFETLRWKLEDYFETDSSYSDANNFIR

For the compound `CCn1c(-c2nonc2N)nc2c(C#CCN)ncc(OCCCN)c21`, the inhibition amounted to 12.2% in [1]; 7.42% in experiment [2]; 11.7% in experiment [3]; 0.26% in [4]; 8.54% in experiment [5]; 2.16% in experiment [6]. In addition, the inhibition was 5.96% in experiment [7]; 4.02% in experiment [8]; 3.51% in experiment [9]; 9.08% in experiment [10]; 25.5% in experiment [11]; -0.39% in experiment [12]. In addition, the inhibition is -0.01% in experiment [13]; -5.89% in experiment [14]; 8.44% in [15]; 3.26% in experiment [16]; 4.11% in experiment [17]; 6.12% in experiment [18]. Also, the inhibition in [19] worked out at 9.27%; in experiment [20] it was 1.83%.

Take `NS(=O)(=O)c1ccc(N/C=C2\C(=O)Nc3ccc4ncsc4c32)cc1`: the inhibition was 51.2% in experiment [1]; 54.4% in experiment [2]; 86.9% in experiment [3]; 55.5% in experiment [4]; 91.5% in experiment [5]; 15.1% in experiment [6]. For the same compound, the inhibition was 60.9% in experiment [7]; 48.2% in experiment [8]; 90.9% in [9]; 56.5% in experiment [10]; 86.8% in [11]; 2.34% in experiment [12]. The inhibition in experiment [13] stood at 3.93%; in experiment [14] it was 7.28%; in [15], 43.6%; in experiment [16], 30.4%; in [17] it was 71.3%; in experiment [18] it was 47.3%. Moreover, the inhibition was 73.9% in experiment [19] and 30.5% in experiment [20].

Consider `Nc1nonc1-c1nc2cnccc2n1C1CCCCC1`, for which the inhibition in experiment [1] was 3.94%; in experiment [2] it was 3.7%; in [3] it was 18.1%; in experiment [4] it was 2.4%; in experiment [5], 16.9%; in experiment [6], 1.78%. In addition, the inhibition amounted to 19.5% in [7]; 2.95% in experiment [8]; 14.4% in experiment [9]; 4.64% in experiment [10]; 26.4% in experiment [11]; 0.25% in experiment [12]. Also, the inhibition was 0.75% in experiment [13]; -7.07% in experiment [14]; -8.39% in experiment [15]; 3.59% in [16]; 9.55% in [17]; 5.85% in [18]. In addition, the inhibition in experiment [19] stood at 19.5%; in experiment [20] it was 2.08%.

For the compound `CCn1c(-c2nonc2N)nc2c(C#CC(C)(C)O)ncc(OCC3CCNCC3)c21`, the inhibition in experiment [1] was found to be 3.71%; in [2], 9.32%; in experiment [3], 28.6%; in experiment [4], 4.23%; in experiment [5], 34.4%; in experiment [6] it was 7.44%. The inhibition in [7] stood at 29.9%; in [8], 5.4%; in experiment [9], 16.6%; in experiment [10], 12.1%; in experiment [11], 44.6%; in experiment [12] it was 1.13%. Moreover, the inhibition in [13] came out at 1.21%; in [14], 9.34%; in experiment [15], 29.7%; in experiment [16] it was 6.89%; in [17] it was 26.3%; in experiment [18], 6.2%. Also, the inhibition in [19] amounted to 28.5%; in [20] it was 5.3%.

Consider `COc1cc2c(cc1Nc1nc(Nc3ccsc3C(N)=O)c3cc[nH]c3n1)N(C(=O)CN(C)C)CCC2`, for which the inhibition in experiment [1] stood at 28.6%; in experiment [2], 11.4%; in [3] it was 26.1%; in [4], 2.44%; in experiment [5], 3.25%; in experiment [6], 1.93%. Further, the inhibition was 2.94% in experiment [7]; 3.24% in [8]; 13.9% in experiment [9]; 10.4% in experiment [10]; 33.9% in [11]; 1.91% in experiment [12]. Besides, the inhibition in experiment [13] amounted to 8.84%; in experiment [14], 77.8%; in experiment [15], 95.6%; in experiment [16], 11.9%; in [17], 14.2%; in experiment [18], 2.29%. In addition, the inhibition in [19] is 13.6%; in experiment [20], 1.79%.

For the compound `COc1cc(C=NNc2ncnc3c2cnn3Cc2ccccc2)ccc1O`, the inhibition in [1] was 17.2%; in experiment [2], 9.07%; in [3] it was 43.3%; in [4], 6.24%; in [5] it was 42.1%; in [6] it was -1.14%. For the same compound, the inhibition in experiment [7] came out at 1.46%; in [8], 6.77%; in experiment [9], 34.3%; in [10], 6.26%; in experiment [11], 26.4%; in experiment [12], 0.54%. Further, the inhibition in experiment [13] was 1.85%; in experiment [14] it was -6.73%; in [15], -1.9%; in [16], 7.87%; in experiment [17], 46.3%; in [18], 1.82%. Also, the inhibition in experiment [19] stood at 11.1%; in experiment [20], 7.69%.

With `Fc1ccc(-c2ncn(C3CCNCC3)c2-c2ccnc(Oc3ccccc3)n2)cc1`, the inhibition in experiment [1] was -0.77%; in experiment [2], 5.35%; in experiment [3] it was 9.51%; in experiment [4], 2.07%; in experiment [5] it was 4%; in [6], 1.52%. In addition, the inhibition is 5.42% in [7]; 2.95% in [8]; 5.32% in [9]; 3.81% in experiment [10]; 5.68% in [11]; 1.48% in experiment [12]. For the same compound, the inhibition in experiment [13] worked out at 1.29%; in experiment [14], 4.92%; in [15], 6.66%; in [16], 3.19%; in [17], 7.03%; in [18], 1.33%. For the same compound, the values for the inhibition in experiment [19] and in experiment [20] were 5.85% and 1.85%, respectively.
